This is an account of results in PubChem BioAssay (Tox21).

Where “and” joins values, the source holds several entries; their conditions need not be identical. Equal values may be shown once. A number with no mark means an inactive call. Results filed as inconclusive are left out. Calls of active or inactive are those of the source. Unless noted, calls come from the whole dose curve; as a rule, active = well fitted curve in the direction sought with a large enough effect in the repeat runs; inconclusive = weak or mixed curves; inactive = no such curve, though single readings can be large; an effect the other way counts as inactive or inconclusive.

Test [1] is described as follows: qHTS assay for small molecule agonists of the p53 signaling pathway (AID 651631; calls by dose curve; note: nearly all actives have a fitted effect of over 15% in size; note: potency is the fitted concentration of half-maximal effect). The gist of the method: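 Read-out is beta-lactamase FRET fluorescence measured 2 h after substrate addition at room temperature, in HCT-116 cells with a p53 response element-driven reporter exposed to compounds for 16 h at 37 °C.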
Background: qHTS replaces the single test concentration by a dilution series.

A short description of test [2]: qHTS assay for small molecules that induce genotoxicity in human embryonic kidney cells expressing luciferase-tagged ATAD5 (AID 651632). Note: nearly all actives have a fitted effect of over 15% in size. Note: potency is the fitted concentration of half-maximal effect. The gist of the method: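 Increased luciferase signal from ATAD5-tagged reporter cells indicates DNA-damage-driven ATAD5 induction. HEK293T cells are treated for 16 hr at 37C before detection with Amplite.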
The nature of test [3]: qHTS assay for small molecule agonists of the p53 signaling pathway - cell viability (AID 651633; calls by dose curve; note: nearly all actives have a fitted effect of over 30% in size; note: potency is the fitted concentration of half-maximal effect). Summed up: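 Viability counter-read: CellTiter-Glo luminescence (30 min, room temperature) in the same p53RE-bla plates. These plates had been exposed to compounds for 16 h at 37 C.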
Test [4] can be described thus: qHTS assay for small molecule disruptors of the mitochondrial membrane potential (AID 720635). Note: potency is the fitted concentration of half-maximal effect. Summed up:
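Mitochondrial membrane potential tracked with Mito-MPS dye, red aggregates (ex 540/em 590 nm) against green monomers (ex 490/em 535 nm). Compound treatment 1 hr at 37C, dye 30 min in HepG2.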

A short description of test [5]: qHTS assay to test for compound auto fluorescence at 590 nm (red) in HepG2 cells (AID 720674). The gist of the method:
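1 hr compound incubation on HepG2 cells, 37 C, 5% CO2; plate read ex 540 nm / em 590 nm; intensities reported as Rose Bengal sodium equivalents.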

A short description of test [6]: qHTS assay to test for compound auto fluorescence at 535 nm (green) in HepG2 cells (AID 720675).
Test [7] can be described thus: qHTS assay to test for compound auto fluorescence at 590 nm (red) in HEK293 cells (AID 720679). Summed up: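 Red autofluorescence, HEK293 cells: 2,000 cells/well; attach 4-5 hr 37C; add 23 nL cpd or DMSO; incubate o/n 37C 5% CO2; read Ex540/Em590; Rose Bengal sodium reference.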
A short description of test [8]: qHTS assay to test for compound auto fluorescence at 535 nm (green) in HEK293 cells (AID 720680).
The nature of test [9]: qHTS assay to test for compound auto fluorescence at 460 nm (blue) in HEK293 cell free culture (AID 720681). Summed up: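 Blue fluorescence (Ex 405/Em 460 nm, triamterene-equivalent) was read immediately after pin transfer of compound or DMSO into medium (DMEM, 10% FBS) without cells.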
Test [10] can be described thus: qHTS assay to test for compound auto fluorescence at 590 nm (red) in HEK293 cell free culture (AID 720683). The gist of the method: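 Red-channel autofluorescence of compounds in culture medium (DMEM, 10% FBS), no cells, measured at 540/590 nm. Rose Bengal sodium is the reference fluorophore for equivalence.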
Test [11] can be described thus: qHTS assay to test for compound auto fluorescence at 590 nm (red) in HepG2 cell free culture (AID 720684). Summed up:
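Plate contents were MEM with 10% FBS plus test compound or DMSO, no cells. Fluorescence was recorded with 540 nm excitation and 590 nm emission.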

Test [12] can be described thus: qHTS assay to test for compound auto fluorescence at 460 nm (blue) in HepG2 cell free culture (AID 720685). The gist of the method:
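Compound (23 nL) or DMSO pinned into cell-free MEM with 10% FBS; blue fluorescence read at 405/460 nm excitation/emission, expressed as auto-fluorescence equivalency to triamterene.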

Test [13] is described as follows: qHTS assay to test for compound auto fluorescence at 535 nm (green) in HepG2 cell free culture (AID 720686).
Test [14] in a line: qHTS assay to test for compound auto fluorescence at 460 nm (blue) in HepG2 cells (AID 720687). Summed up:
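Blue-channel autofluorescence (Ex/Em 405/460 nm, triamterene-equivalent) was measured after 1 hr compound exposure at 37 C, 5% CO2. Cells were HepG2, plated overnight at 37 C in MEM plus 10% FBS.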

The nature of test [15]: qHTS assay for small molecules that induce genotoxicity in human embryonic kidney cells expressing luciferase-tagged ATAD5 - cell viability (AID 651634; calls by dose curve; note: nearly all actives have a fitted effect of over 25% in size). The gist of the method:
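Cytotoxicity counterscreen in HEK293T cells bearing an ATAD5-luciferase reporter: live-cell protease activity measured by CellTiter-Fluor fluorescence after 15.5 hr compound exposure.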

Test [16] can be described thus: qHTS assay for small molecule disruptors of the mitochondrial membrane potential - cell viability (AID 720634; calls by dose curve; note: nearly all actives have a fitted effect of over 20% in size; note: potency is the fitted concentration of half-maximal effect). Summed up: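 After overnight attachment at 37 C, HepG2 cells received compound or DMSO vehicle for 1 hr. Viability is then taken from ATP-driven luminescence following a 30 min room-temperature CellTiter-Glo step.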
Test [17] can be described thus: qHTS assay to test for compound auto fluorescence at 460 nm (blue) in HEK293 cells (AID 720678). Summed up:
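Intrinsic compound fluorescence is recorded in live HEK293 cultures after overnight incubation at 37C, 5% CO2, using excitation 405 nm and emission 460 nm. Values are referenced to triamterene.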

Test [18] can be described thus: qHTS assay to test for compound auto fluorescence at 535 nm (green) in HEK293 cell free culture (AID 720682). The gist of the method: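 Fluorescein serves as the green reference fluorophore; each compound's intrinsic emission at 535 nm (excitation 485 nm) is reported as an equivalent amount of that dye, measured in serum-containing DMEM without cells.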
Test [19] addresses Glucocorticoid receptor (Homo sapiens) (UniProt P04150). Kind of test: qHTS assay to identify small molecule agonists of the glucocorticoid receptor (GR) signaling pathway (AID 720691; active = well fitted activation curve with a large enough effect in the signal ratio in the repeat runs, not every such curve was filed as active; the % refers to the signal ratio). Summed up: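 Agonist mode in a HeLa line carrying a GRE-controlled beta-lactamase reporter. Compounds act for 18 h at 37 C before a 2 h room-temperature FRET substrate step and fluorescence reading.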

For test [20] the target is unchanged. Nature of the test: qHTS assay to identify small molecule antagonists of the glucocorticoid receptor (GR) signaling pathway (AID 720692; active = well fitted inhibition curve with a large enough effect in the signal ratio in the repeat runs, not every such curve was filed as active; the % refers to the signal ratio). Summed up: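 Cells plated, rested 4 h at 37 C/5% CO2; compounds in DMSO pin-transferred; dexamethasone added to 5 nM final; 18 h at 37 C; B/G FRET substrate added, 2 h room temperature; fluorescence measured.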

Chain of Glucocorticoid receptor (Homo sapiens) (P04150 whole entry, looked up): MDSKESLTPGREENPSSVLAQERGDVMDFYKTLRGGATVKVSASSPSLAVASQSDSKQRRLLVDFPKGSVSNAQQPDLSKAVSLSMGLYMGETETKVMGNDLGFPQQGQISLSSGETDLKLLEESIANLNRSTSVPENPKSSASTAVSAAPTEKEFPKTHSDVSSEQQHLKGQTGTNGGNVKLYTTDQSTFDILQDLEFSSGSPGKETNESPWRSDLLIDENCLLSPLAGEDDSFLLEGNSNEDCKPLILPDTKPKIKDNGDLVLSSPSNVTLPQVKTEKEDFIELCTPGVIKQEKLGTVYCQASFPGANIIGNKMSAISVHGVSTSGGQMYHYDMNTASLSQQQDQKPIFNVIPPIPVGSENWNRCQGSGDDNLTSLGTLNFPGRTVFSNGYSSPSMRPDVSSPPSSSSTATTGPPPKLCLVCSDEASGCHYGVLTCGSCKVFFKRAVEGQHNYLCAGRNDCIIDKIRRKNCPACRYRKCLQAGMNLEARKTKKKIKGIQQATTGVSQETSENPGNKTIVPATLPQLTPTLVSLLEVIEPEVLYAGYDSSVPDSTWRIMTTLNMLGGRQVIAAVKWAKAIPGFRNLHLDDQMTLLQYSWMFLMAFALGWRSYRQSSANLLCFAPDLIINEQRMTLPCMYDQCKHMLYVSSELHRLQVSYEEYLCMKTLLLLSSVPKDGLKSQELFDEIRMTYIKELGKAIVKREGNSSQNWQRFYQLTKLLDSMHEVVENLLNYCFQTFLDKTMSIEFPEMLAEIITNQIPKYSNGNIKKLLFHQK

On to `N#CSCSC#N`, for which the Potency in test [1] was 5.57 µM (active) and 10.8 µM (active); in [2], 19.8 µM (active) and 30.3 µM (active); in test [3], 62.5 µM (active) and 60.5 µM (active); in test [4] it was 62.5 µM (active) and 48.1 µM (active). For the same molecule, the result in test [5], in test [6], in test [7], in test [8], in test [10] and in test [11] was inactive. Moreover, in [13], the molecule was called inactive. The Potency result in test [9], in test [12] and in [14] was “inactive” throughout.
Consider `CC(C)(C)OO`, for which the Potency entry in [1], in test [2], in [3], in test [15], in test [16] and in [4] was “inactive” throughout. Moreover, the Potency result in [17], in [9], in test [12] and in test [14] was “inactive” in each case. Moreover, the molecule was called inactive in test [5], in [6], in [7], in test [8], in [18] and in test [10]. In addition, the call in test [11] and in test [13] was inactive.
`COC(=O)N(C(=O)N1CO[C@@]2(C(=O)OC)Cc3cc(Cl)ccc3C2=N1)c1ccc(OC(F)(F)F)cc1`: the Potency is 46.9 µM (active) in [1], 3.32 µM (active) in [16] and 13.2 µM (active) in [4]. Further, the Potency result in test [2], in test [3], in test [15], in test [17], in [9] and in [12] was “inactive” each time. Moreover, the Potency entry in [14] was “inactive”. Also, the molecule was called inactive in test [5], in test [6], in test [7], in test [8], in test [18] and in test [10]. For the same molecule, the molecule was classed as inactive in test [11] and in [13].
As for `CCOC(=O)OC1=C(c2cc(C)ccc2C)C(=O)NC12CCC(OC)CC2` (stereo not given), the values for the Potency in test [1], in test [16] and in [4] were 68.5 µM (active), 10.9 µM (active) and 21.7 µM (active), respectively. Besides, the Potency result in test [2], in [15], in [17], in test [9], in [14] and in [19] was “inactive” in each case. Moreover, the molecule was classed as inactive in test [5], in test [6], in [7], in test [8], in test [10] and in [11]. For the same molecule, in test [13], the result was inactive.
Turning to `CCN(CC)c1c([N+](=O)[O-])cc(C(F)(F)F)c(N)c1[N+](=O)[O-]`, the Potency entry in test [1], in test [2], in [3], in test [15], in test [17] and in test [9] was “inactive” in each case. The Potency result in test [12] and in test [14] was “inactive” in each case. Besides, the Potency in test [4] was 24.3 µM (active). Also, the molecule was classed as inactive in test [5], in [6], in [7], in [8], in test [18] and in test [10]. In addition, the outcome in test [11] and in [13] was inactive.
For `CN(C)CCc1c[nH]c2ccc(O)cc12`, the Potency result in test [1], in test [2], in test [3], in test [15], in test [16] and in test [4] was “inactive” in each case. Besides, the Potency entry in [9], in [12], in test [14] and in test [19] was “inactive” throughout. In addition, the outcome in [5], in test [6], in test [7], in test [8], in test [18] and in test [10] was inactive. Moreover, the molecule was called inactive in test [11] and in [13].
Turning to `COc1ccc(/C(=C/C(=O)N2CCOCC2)c2ccc(Cl)cc2)cc1OC`, the Potency result in test [1], in test [2], in test [3], in test [15], in [16] and in test [17] was “inactive” in each case. Also, the Potency entry in test [9], in [12], in [14], in [19] and in test [20] was “inactive” each time. In addition, the molecule was called inactive in test [5], in test [6], in [7], in [8], in test [18] and in test [10]. For the same molecule, the result in [11] and in test [13] was inactive.
